The list is not random: actives were taken first. Their share in the collection is about 8.8%.
KB-3-1 cytotox = KB-3-1 parental cell cytotoxicity. KB-3-1 viability, CellTiter-Glo ATP luminescence, 72 h. Potency, µM (titrated, usually from 46.1 µM), most hits filed as cytotoxic. actives 1.4% (n = 400,000); note: nearly all actives have a fitted effect of over 60% in size
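KB-3-1 cells, DMEM (no phenol red) + 10% FBS; compound by pin transfer, 72 h, 37 °C. Readout: CellTiter-Glo luminescence after 10 min. Data normalized, curve-fitted.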
HT1080-NT tox = kills 2HG-producing HT-1080-NT fibrosarcoma cells. AID 686970. actives 1.6% (n = 360,000). Potency, µM (top dose mostly 46.1 µM), hits mostly cytotoxic. HT-1080-NT fibrosarcoma viability, CellTiter-Glo ATP luminescence, 48 h;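 note: NT is the 2HG producing partner of a matched IDH1 knockdown line; nearly all actives have a fitted effect of over 55% in size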
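Toxicity toward the 2HG-producing NT line was scored as %Activity, normalised to DMSO and no-cell wells, from CellTiter-Glo luminescence after 48 hours' treatment.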
IL1B secr inh = inflammasome signaling inhibition, IL-1 beta readout; THP-1 LPS/ATP IL-1B secretion, AlphaLISA, 16 h; stronger effect = lower value; activity change, % at 57.5 µM; actives 4.7% (n = 360,000); in the data active = activity change below about -50%; inconclusive = mostly about -30% to -49%
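Secreted IL-1B measured by AlphaLISA bead assay after 16 h compound exposure of THP-1 cells; compounds (final up to 57.5 uM) added 1 h before LPS (250 ng/mL) and ATP (1.25 mM) stimulation; lower signal means less secretion.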
HT1080 IDH1KD tx = kills HT-1080 cells with IDH1 knockdown. actives 2% (n = 360,000). HT-1080 IDH1 knockdown viability, ATP luminescence, 48 h. Potency, µM (doses to about 46.1 µM), actives largely listed as cytotoxic. AID 686971
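Cytotoxicity counter-line: IDH1KD HT-1080, 48 h, CellTiter-Glo. Curves classed by r2, magnitude and activity.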
KB-V1 MDR tox = kills drug-selected multidrug resistant KB-V1 cells; KB-V1 MDR cells viability, CellTiter-Glo, 72 h; Potency, µM (highest dose often 46.1 µM), hits mostly cytotoxic; actives 3.4% (n = 400,000); AID 1347076; note: nearly all actives have a fitted effect of over 60% in size
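KB-V1 cells (P-gp-expressing MDR subline of KB-3-1) in phenol-red-free DMEM with 10% FBS were exposed to library compounds over a concentration series for 72 h at 37 degrees C. Viability read by CellTiter-Glo luminescence; concentration-effect curves fitted after normalization.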
Hits are given with their value; i = inactive; ? = inconclusive; nt = no result given; ! = repeats disagree. Unless noted, calls come from the whole dose curve; as a rule, active = well fitted curve in the direction sought with a large enough effect; inconclusive = small, poorly fitted or top-dose-only effect, or another doubt; inactive = no such curve, though single readings can be large; an effect the other way counts as inactive or inconclusive.

SMILES	KB-3-1 cytotox	HT1080-NT tox	IL1B secr inh	HT1080 IDH1KD tx	KB-V1 MDR tox
COc1cccc(-n2c(-c3ccccc3F)nc3c(cnn3-c3ccc(C)cc3)c2=O)c1	16.4µM	nt	nt	nt	i
CCOC(=O)c1c(-c2ccc(-c3ccccc3)cc2)csc1NC(=O)CCN1CCOCC1	?	?	-50	?	i
COc1ccc(OC)c(NC(=O)c2nc(S(=O)(=O)Cc3ccccc3)ncc2Cl)c1	4.1µM	4.6µM	-102	3.7µM	?
C[n+]1c(-c2ccccc2)cc2c(=Cc3ccccc3)c3ccccc3n21	?	?	-100	16µM	?
CCOc1ccc(NC(=O)CN(C)C(=O)c2cn(-c3ccc(F)cc3)nc2-c2cccc(OC)c2)cc1OCC	i	i	i	i	?
Cc1cc(C)n(Cc2ccc(NC(=O)c3nn(C)cc3[N+](=O)[O-])cc2)n1	i	10µM	-63	6.3µM	?
Cc1cccc(NC(=O)CNC(=O)COc2ccc(-c3ccc(C#N)cc3)cc2)c1C	i	i	i	i	i
CCCCNC(=O)c1ccc2nc(CC)c(N(CCC(C)C)CCN(C)C)n2c1	i	?	i	?	i
CN1CCc2nc(SCc3ccc(C(C)(C)C)cc3)c(C#N)cc2C1	i	?	i	11µM	?
Cc1ccc2nc(-c3ccc(C)s3)c(Nc3ccc4c(c3)OCCO4)n2c1	i	nt	nt	nt	i
CN(C)CCOCCOc1ccccc1-c1ccccc1	?	i	i	i	?
O=C(N/N=C\c1ccc(O)c([N+](=O)[O-])c1)c1ccccc1-n1cccc1	i	i	i	i	16µM
CC(=O)N1c2ccc(S(=O)(=O)N3CCCC(C(=O)NCc4ccccc4Cl)C3)cc2CC1C (configuration not stated)	i	i	-55	i	i
CCCCCCCCCC[N+](C)(C)CC/C=C1/c2ccccc2Sc2ccc(Cl)cc21	i	?	i	?	i
O=C(NNS(=O)(=O)c1ccccc1F)c1sccc1-n1cccc1	i	i	i	i	i
CCCCN1C(=O)C(CC(=O)NC2CCCCC2)CC(C(=O)N(C)C)=C1C (configuration not stated)	i	i	i	i	i
COCCCNC(=O)c1cccn2c(=O)c3cc4ccccc4cc3nc12	i	i	-86	?	4.1µM
CC(C)c1ccc(NC(=S)N(C)CCc2ccccn2)cc1	i	i	i	i	23µM
Cc1ccc2c(c1)N(C(=O)N1CCC(C(=O)NCc3ccccc3F)CC1)CC(C)O2 (configuration not stated)	i	nt	nt	nt	i
Cc1cccc(N2CCN(C(=O)C3CCC(CNS(=O)(=O)c4cccs4)CC3)CC2)c1C (configuration not stated)	21µM	i	i	?	?
O=C(Nc1ccc2c(c1)OCCO2)C(=O)c1c[nH]c2ccccc12	3.7µM	7.3µM	?	?	i
COc1cccc(C(=O)OCCN2CCOCC2)c1	i	i	i	i	?
CC(C)CC(N)c1csc(NC(=O)c2cc(C(C)(C)C)nn2Cc2ccccc2)n1 (configuration not stated)	?	11.6µM	-114.2	16.4µM	18.4µM
CCN(CC(=O)NC1CCS(=O)(=O)C1)Cc1nc2c(Br)cc(Br)cc2c(=O)[nH]1 (configuration not stated)	i	i	i	i	i
CCOC(=O)CC(=O)CSc1nc2ccccc2c(=O)n1-c1ccc(C(=O)NCCOC)cc1	i	i	i	i	i
SMILES	KB-3-1 cytotox	HT1080-NT tox	IL1B secr inh	HT1080 IDH1KD tx	KB-V1 MDR tox
Cc1cc(C)cc(N2CC(C(=O)OCC(=O)Nc3cc(C)on3)CC2=O)c1 (configuration not stated)	i	i	i	i	i
O=C(NCc1cccnc1)c1[nH]c(C(F)(F)F)nc1-c1ccccc1	i	i	i	i	i
N#CC1(Nc2ccc(C(=O)O)cc2)CCCC1	i	i	i	i	i
CCOC(=O)C(C)Oc1cccc2c(=O)n(CC(=O)N3CCCc4ccccc43)ccc12 (configuration not stated)	i	i	i	i	i
Cc1cc(C)n(CCC(=O)N2CCCC(Nc3ccc(F)cc3)C2)n1 (configuration not stated)	nt	i	i	i	nt
COCCn1c(=O)[nH]c2cc(C(=O)N3CCN(c4ccc(Cl)cc4)CC3)ccc2c1=O	15µM!	i	i	i	?
CC(C)Oc1ccc(CCN=C(N)N=C(N)N)cc1Cl	?	i	i	23µM	i
O=C(O)c1c(C(=O)O)c(-c2ccc(F)cc2)n2c1CCC2	i	i	i	i	i
COc1ccc2c(c1)c(C(=O)N/N=C/c1ccc(Br)cc1)c(C)n2C	?	?	i	18µM	?
CCc1ccc(CN(C(=O)c2cc3ccccc3oc2=O)C2CCS(=O)(=O)C2)cc1 (configuration not stated)	i	i	i	i	i
CC1(C)CC2CC(C)(CN2C(=O)COC(=O)c2ccccc2C(F)(F)F)C1 (configuration not stated)	i	i	i	i	i
COC(C(=O)Nc1ccnn1C1CCN(Cc2ccc(C)s2)CC1)c1ccccc1 (configuration not stated)	i	i	i	i	i
CC(CCc1ccccc1)NC(=O)CCNS(=O)(=O)c1ccccc1 (configuration not stated)	i	i	i	i	i
Cc1c(C(=O)Nc2nccs2)oc2ccc(Br)cc12	5.8µM	i	i	i	8.2µM
CCCC(C)Sc1nc2c([nH]1)c(=S)n(C)c(=O)n2C (configuration not stated)	?	i	-101.7	i	8.2µM
O=C1CCNc2cc3ccccc3cc21	23.1µM	i	i	16.4µM	?
Cc1ccc(/C=C/C(=O)c2ccccc2O)cc1	i	?	-102	?	i
CCCCCCSc1ccc(-c2nc3cnccn3c2NCCCC)cc1	i	i	i	i	i
Cc1cc(=O)c2ccccc2[nH]1	i	i	i	i	i
CCOC(=O)n1c2ccccc2c(=O)n1CCO	i	?	i	i	i
C[n+]1ccnc2cc(Cl)ccc21	4.11µM	nt	nt	nt	5.8µM
CC(C)CC1C(=O)N(Cc2cn(CCC3OCCO3)nn2)CCS(=O)(=O)N1Cc1ccc(-c2cccc(CO)c2)cc1 (configuration not stated)	i	i	i	i	i
COCCC1CCCCN1C(=O)c1cc(COc2ccc(C)nc2)on1 (configuration not stated)	i	21µM	?	i	i
Cc1ccc(NC(=O)CCN2CCC(Cc3ccccc3)CC2)cc1	i	?	-82	?	?
CCOC(=O)C1=CN(Cc2ccco2)S(=O)(=O)N(C)C1c1ccc2ccccc2c1 (configuration not stated)	i	i	?	i	i

Screens deposited in PubChem BioAssay by National Center for Advancing Translational Sciences (NCATS).
